Data on 7 compounds can be found in PubChem BioAssay (NCATS).

Values without a mark were called inactive. Results filed as inconclusive are left out. Calls of active or inactive are those of the source. Calls come from the whole dose curve; as a rule, active = well fitted curve in the direction sought with a large enough effect; inconclusive = small, poorly fitted or top-dose-only effect, or another doubt; inactive = no such curve, though single readings can be large; an effect the other way counts as inactive or inconclusive.

Test [1] has as its target Cytochrome P450 2C9 (Homo sapiens) (UniProt P11712). As to the kind of experiment: qHTS Assay for Inhibitors and Substrates of Cytochrome P450 2C9 (AID 883). For activity change, negative = inhibition: % is set by controls: 0 for no effect and ±100 for the full control effect. Note: nearly all actives have a fitted effect of over 60% in size. Note: potency is the fitted concentration of half-maximal effect. The method in brief: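 Luminescent read-out of deoxyluciferin hydroxylation, normalized to 57uM sulphaphenazole (AC100). Reaction: 10nM enzyme, 100uM Luciferin-H (equal to KM), 25mM KPO4, 10 min compound preincubation, then 60 min with NADPH regeneration, both at 37C.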
(In general: Quantitative high-throughput screening tests each substance at several concentrations.)

Test [2] addresses Cytochrome P450 3A4 (Homo sapiens) (UniProt P08684). As to the kind of experiment: qHTS Assay for Inhibitors and Substrates of Cytochrome P450 3A4 (AID 884). For activity change, negative = inhibition: series mostly up to about 57 µM; % is set by controls: 0 for no effect and ±100 for the full control effect. Note: nearly all actives have a fitted effect of over 50% in size. Note: potency is the fitted concentration of half-maximal effect. The method in brief: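 20 nM human CYP3A4 with 25 uM Luciferin-PPXE (at KM) in 200 mM KPO4, preincubated 10 min with compound; NADPH regeneration started a 60 min RT reaction. Luciferin detected by luminescence, normalized to 57 uM ketoconazole as full inhibition.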

Test [3] has the same target. As to the kind of experiment: qHTS Assay for Activators of Cytochrome P450 3A4 (AID 885). Note: nearly all actives have a fitted effect of over 65% in size. The method in brief: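 Steps: enzyme/substrate mix dispensed; compound added, 10 min RT; NADPH regeneration solution added, 60 min RT; luciferin detection buffer stops reaction; 20 min later luminescence measured.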
The target in test [4] is Cytochrome P450 2C19 (Homo sapiens) (UniProt P33261). The test can be described thus: qHTS Assay for Inhibitors and Substrates of Cytochrome P450 2C19 (AID 899). Note: nearly all actives have a fitted effect of over 60% in size. Note: potency is the fitted concentration of half-maximal effect. The method in brief:
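Luminescence readout of luciferin formed from 10uM Luciferin-H EGE (KM level) by 5 nM CYP2C19 in 50mM KPO4. 60 min NADPH-driven reaction at 37C after 10 min compound preincubation; data scaled to 57uM ketoconazole inhibition.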

Test [5] addresses Cytochrome P450 2D6 (Homo sapiens) (UniProt P10635). The test can be described thus: qHTS Assay for Inhibitors and Substrates of Cytochrome P450 2D6 (AID 891).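 Note: luciferin methyl ether substrate demethylated by CYP2D6 with NADPH regeneration; % is set by controls: 0 for no effect and ±100 for the full control effect; nearly all actives have a fitted effect of over 60% in size.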 The essentials: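 Human CYP2D6 (5 nM) with 30 uM Luciferin-ME EGE (at Km) in 100 mM KPO4, compound preincubated 10 min, then NADPH regeneration system for 60 min at room temperature. Luciferin read by luminescence; normalized to 1.43 uM quinidine.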

Cytochrome P450 2C19 (Homo sapiens), sequence (P33261 whole entry, looked up): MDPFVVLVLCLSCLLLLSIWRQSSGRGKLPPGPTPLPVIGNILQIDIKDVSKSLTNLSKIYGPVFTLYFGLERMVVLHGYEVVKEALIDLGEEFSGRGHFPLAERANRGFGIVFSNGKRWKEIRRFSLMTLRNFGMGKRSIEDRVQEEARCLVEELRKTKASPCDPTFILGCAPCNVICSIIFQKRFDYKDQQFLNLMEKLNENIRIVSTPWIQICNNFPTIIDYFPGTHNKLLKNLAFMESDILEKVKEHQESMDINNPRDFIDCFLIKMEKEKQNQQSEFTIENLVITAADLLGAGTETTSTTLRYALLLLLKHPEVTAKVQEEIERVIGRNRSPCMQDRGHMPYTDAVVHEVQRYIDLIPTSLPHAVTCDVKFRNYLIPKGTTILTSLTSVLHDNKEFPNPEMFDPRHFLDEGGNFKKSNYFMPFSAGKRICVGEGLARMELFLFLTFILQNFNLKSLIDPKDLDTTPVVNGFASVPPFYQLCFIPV
Cytochrome P450 2C9 (Homo sapiens), sequence (P11712 whole entry, looked up): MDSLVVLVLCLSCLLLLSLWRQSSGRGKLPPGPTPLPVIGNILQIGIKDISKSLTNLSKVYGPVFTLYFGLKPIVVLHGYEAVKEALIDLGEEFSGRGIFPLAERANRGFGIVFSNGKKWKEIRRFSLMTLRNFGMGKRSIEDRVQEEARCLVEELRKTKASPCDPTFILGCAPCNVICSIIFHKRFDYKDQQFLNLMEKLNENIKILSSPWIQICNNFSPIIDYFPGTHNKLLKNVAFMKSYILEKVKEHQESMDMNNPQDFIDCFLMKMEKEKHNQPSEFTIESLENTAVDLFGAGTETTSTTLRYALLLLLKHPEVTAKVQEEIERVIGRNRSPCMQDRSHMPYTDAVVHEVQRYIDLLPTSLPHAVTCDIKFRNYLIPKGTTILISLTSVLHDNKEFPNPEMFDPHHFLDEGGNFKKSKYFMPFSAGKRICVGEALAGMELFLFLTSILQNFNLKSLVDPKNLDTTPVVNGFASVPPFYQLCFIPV
Cytochrome P450 3A4 (Homo sapiens), sequence (P08684 whole entry, looked up): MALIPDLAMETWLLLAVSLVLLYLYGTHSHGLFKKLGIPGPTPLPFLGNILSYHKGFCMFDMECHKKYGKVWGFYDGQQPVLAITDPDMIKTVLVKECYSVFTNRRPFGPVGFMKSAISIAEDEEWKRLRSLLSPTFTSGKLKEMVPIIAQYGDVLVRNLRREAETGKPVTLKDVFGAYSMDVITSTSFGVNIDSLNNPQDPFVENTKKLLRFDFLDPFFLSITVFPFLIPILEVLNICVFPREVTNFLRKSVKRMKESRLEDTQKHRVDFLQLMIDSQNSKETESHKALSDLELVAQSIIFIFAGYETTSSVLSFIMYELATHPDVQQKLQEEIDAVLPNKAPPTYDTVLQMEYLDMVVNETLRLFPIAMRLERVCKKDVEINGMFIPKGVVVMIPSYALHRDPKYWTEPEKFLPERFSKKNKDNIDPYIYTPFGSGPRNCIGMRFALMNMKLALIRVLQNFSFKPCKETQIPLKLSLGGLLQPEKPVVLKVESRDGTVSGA
Cytochrome P450 2D6 (Homo sapiens), sequence (P10635 whole entry, looked up): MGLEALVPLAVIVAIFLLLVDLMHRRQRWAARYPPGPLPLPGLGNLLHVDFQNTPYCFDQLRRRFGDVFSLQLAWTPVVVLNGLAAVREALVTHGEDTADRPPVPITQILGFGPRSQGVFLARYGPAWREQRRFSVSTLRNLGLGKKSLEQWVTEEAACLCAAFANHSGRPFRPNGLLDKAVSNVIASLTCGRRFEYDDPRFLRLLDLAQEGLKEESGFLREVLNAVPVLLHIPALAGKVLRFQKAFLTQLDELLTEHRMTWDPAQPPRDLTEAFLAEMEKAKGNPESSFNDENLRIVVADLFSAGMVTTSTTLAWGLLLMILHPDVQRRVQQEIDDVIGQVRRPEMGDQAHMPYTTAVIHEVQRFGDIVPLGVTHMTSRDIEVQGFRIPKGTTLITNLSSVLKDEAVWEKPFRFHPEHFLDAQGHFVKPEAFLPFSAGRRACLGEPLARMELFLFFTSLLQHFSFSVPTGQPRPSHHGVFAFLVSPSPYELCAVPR

`CC12C=C(/C=C/C=C/c3ccccc3)C(C)(C1)C(/C=C/c1ccccc1)CC2=O` (configuration not stated): the Potency in test [1] was 3.16 µM (active); in test [2], 3.98 µM (active); in test [4] it was 1.58 µM (active). For the same compound, the activity change, positive = activation in test [3] was -62.5% [at 11.4 µM].
On to `COc1cccc([C@@H]2Oc3ccc(OC)cc3/C(=N/OC[C@@H](C)[C@H](OCc3ccccc3)C(C)C)[C@@H]2O)c1`, for which the Potency in test [1] is 3.98 µM (active); in test [2], 3.16 µM (active); in test [4] it was 2 µM (active). Also, the activity change, positive = activation in test [3] is -89.7% [at 11.4 µM].
Regarding `COc1ccc(O[C@H]2C=C[C@@H](c3ccccc3)O[C@H]2COC(=O)CC/C(C)=N/OCC[C@@H]2C=C[C@H](OC(C)=O)[C@H](COC(C)=O)O2)cc1`, the Potency in test [1] was 3.98 µM (active); in test [2], 3.98 µM (active); in test [4], 0.398 µM (active). The activity change, positive = activation in test [3] was -91.8% [at 11.4 µM].
As for `COC(=O)NC(c1ccccc1)C(C#N)C(=O)OC` (configuration not stated), the Potency entry in test [1] and in test [5] was “inactive” in each case. For the same compound, the activity change, negative = inhibition in test [2] is -16.5% [at 11.4 µM].
For `COC(=O)NC(c1cccc(F)c1)[C@@]1(C(=O)OC)CCCC1=O` (some centres not stated), the Potency result in test [1], in test [5] and in test [4] was “inactive” throughout. Besides, the activity change, negative = inhibition in test [2] is -15.7% [at 11.4 µM].
As for `CC12C=C(/C=C/c3ccc(Br)cc3)C(C)(C1)C(c1ccc(Br)cc1)CC2=O` (configuration not stated), the results for the Potency in test [1] and in test [2] were 2.51 µM (active) and 3.98 µM (active), respectively. The activity change, positive = activation in test [3] was -72.7% [at 11.4 µM]. Further, in test [4], the Potency result is “inactive”.
In the same order, the values of `C=CCc1cccc(C2C(C)CCC3C(=O)N4C(Cc5c([nH]c6ccccc56)C4c4cc(OC)c(OC)c(OC)c4)C(=O)N32)c1` (configuration not stated) are “inactive”, 3.98 µM (active), -74.3% [at 11.4 µM] and “inactive”.
